We go through 59 molecules from paper PMC4336329 (PLoS ONE, 2015).

In all, about 310,000 compounds went through this assay and about 14,000 (4.5%) showed an effect of 50% or more. Effects have a minus sign here. Only a selection was taken, and strong results are over-represented in it overall.
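Note: peak tail current of the secondary pulse compared with the same well before compound.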

In this experiment the target is human ether-à-go-go-related gene (hERG) potassium channel (human, UniProt Q12809). As to the kind of experiment: primary screen, population patch clamp on CHO cells stably expressing hERG; higher = less effect of the substance.
human ether-à-go-go-related gene (hERG) potassium channel, sequence (Q12809 whole entry, looked up): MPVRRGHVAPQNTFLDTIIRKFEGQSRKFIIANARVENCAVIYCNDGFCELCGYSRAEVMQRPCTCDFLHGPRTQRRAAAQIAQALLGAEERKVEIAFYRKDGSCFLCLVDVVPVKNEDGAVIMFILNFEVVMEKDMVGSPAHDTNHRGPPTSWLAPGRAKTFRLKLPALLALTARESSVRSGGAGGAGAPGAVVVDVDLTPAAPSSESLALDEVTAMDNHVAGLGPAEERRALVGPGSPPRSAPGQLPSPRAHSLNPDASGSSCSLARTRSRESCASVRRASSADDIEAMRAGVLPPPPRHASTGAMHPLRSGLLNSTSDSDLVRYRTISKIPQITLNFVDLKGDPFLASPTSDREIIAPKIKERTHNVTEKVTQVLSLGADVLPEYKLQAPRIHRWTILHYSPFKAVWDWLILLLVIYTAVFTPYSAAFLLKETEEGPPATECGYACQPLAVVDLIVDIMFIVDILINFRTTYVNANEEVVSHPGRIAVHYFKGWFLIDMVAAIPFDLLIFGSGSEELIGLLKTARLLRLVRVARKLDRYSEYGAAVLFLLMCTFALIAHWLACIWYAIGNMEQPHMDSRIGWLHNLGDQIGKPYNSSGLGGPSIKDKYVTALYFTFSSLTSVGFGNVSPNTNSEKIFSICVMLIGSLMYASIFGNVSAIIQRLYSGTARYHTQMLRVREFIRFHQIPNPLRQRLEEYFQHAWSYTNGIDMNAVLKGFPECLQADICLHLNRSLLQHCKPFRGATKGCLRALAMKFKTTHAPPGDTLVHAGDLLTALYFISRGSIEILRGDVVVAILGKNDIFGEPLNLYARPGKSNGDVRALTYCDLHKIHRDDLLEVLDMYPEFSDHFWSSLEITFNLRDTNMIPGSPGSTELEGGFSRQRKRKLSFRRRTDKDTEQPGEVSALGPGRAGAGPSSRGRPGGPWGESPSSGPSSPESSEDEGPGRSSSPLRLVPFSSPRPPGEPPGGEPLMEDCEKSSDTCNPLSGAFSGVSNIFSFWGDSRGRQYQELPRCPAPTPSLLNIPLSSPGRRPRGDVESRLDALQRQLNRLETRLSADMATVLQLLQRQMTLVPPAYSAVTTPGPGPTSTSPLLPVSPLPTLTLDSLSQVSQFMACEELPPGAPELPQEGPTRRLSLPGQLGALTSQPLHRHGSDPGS
On to `O=C(Cn1nc(C(F)F)cc1C1CC1)N1CCCC1`, for which the “hERG current change (%, negative = inhibition) at 10uM” value is reported as 1.61%.
As for `Cc1ccc(C(=O)CSc2nnc(-c3ccco3)n2Cc2ccccc2)cc1`, the figure is -17.8%.
As to `COc1ccc(S(=O)(=O)N2CCN(CC(=O)Nc3cc(Cl)ccc3Cl)CC2)cc1`, the “hERG current change (%, negative = inhibition) at 10uM” value is listed as -7.44%.
The same measure for `Nc1ccc(C(=O)OCC(=O)N2CCc3ccccc3C2)cc1[N+](=O)[O-]`: -21.1%; for `O=C(CN1C(=O)c2cccnc2Oc2ccc(Cl)cc21)NC1CCCCC1`: -13.1%.
For the molecule `CC(C)Cn1c(N)c(C(=O)COC(=O)Cc2cccs2)c(=O)n(C)c1=O`, the “hERG current change (%, negative = inhibition) at 10uM” value was -51.7%.
As for `O=C(OCc1nnc(-c2ccccc2)o1)C1CC(=O)N(c2ccccc2)C1` (centres unmarked), the figure is -21.5%; as for `O=C1c2ccccc2S(=O)(=O)c2cc(C(=O)N3CCN(c4ccccc4)CC3)ccc21`, -25%; as for `O=C(O)COCC(=O)NCc1csc2ccccc12`, 2.75%.
In the case of `C1CCN(c2nc(N3CCCCC3)nc(N3CCNCC3)n2)CC1`, the “hERG current change (%, negative = inhibition) at 10uM” value was -7.81%.
As to `COc1cccc(NC(=O)C(C)Sc2nnc(C3CC3)n2C2CC2)c1` (centres unmarked), the “hERG current change (%, negative = inhibition) at 10uM” value was -67%.
In the case of `CC1=C(C(=O)N2CCCCC2)C2(CCC(C)CC2)OC1=O` (centres unmarked), the “hERG current change (%, negative = inhibition) at 10uM” value is reported as -6.74%.
The same measure for `NC1=NC(=O)/C(=C\c2cccs2)S1`: 8.6%; for `Clc1ccccc1OCCCCN1CCCCC1`: -8.1%.
The same measure for `Cc1ccc([N+](=O)[O-])c(OCC(O)CNC(C)(C)C)c1.Cl` (centres unmarked): 3.01%; for `C/C(=N\NC(=O)c1nnn(-c2nonc2N)c1CSc1ccccc1)c1ccc2c(c1)OCO2`: 17.5%.
Consider `CCOC(=O)COn1c(-n2nc(C)cc2C)nc2ccccc2c1=O`, for which the “hERG current change (%, negative = inhibition) at 10uM” value is 0.487%.
The same measure for `COc1ccc(-c2cc(=O)oc3c(C)c(OCC(=O)Nc4cccnc4)ccc23)cc1`: -11.6%.
Consider `CNC(=O)COc1coc(CN2CCN(C(=O)c3ccco3)CC2)cc1=O`, for which the “hERG current change (%, negative = inhibition) at 10uM” value was 7.13%.
Consider `O=C(Nc1ccccc1N1CCCC1)c1ccc2c(c1)OCO2`, for which the “hERG current change (%, negative = inhibition) at 10uM” value is listed as -3.23%.
As for `O=CNc1ccccc1`, the figure is 14.6%.
As for `CCNC(=O)NC(=O)CSc1ccccc1F`, the “hERG current change (%, negative = inhibition) at 10uM” value is 10.7%.
The same measure for `CC(=O)c1ccc(C(=O)Nc2nnc(-c3ccc(Cl)cc3)o2)cc1`: 4.1%.
Turning to `COc1ccc(NC(=O)C2CCCCN2N)cc1OCC(C)C.O=C(O)C(=O)O` (centres unmarked), the “hERG current change (%, negative = inhibition) at 10uM” value is on record as -5.25%.
With `O=C(CSc1nnnn1C1CCCC1)Nc1cccc(NC(=O)c2ccco2)c1`, the “hERG current change (%, negative = inhibition) at 10uM” value was -55.9%.
As for `Cc1ccc(S(=O)(=O)NCc2ccc(C(=O)N3CCN(c4ccccn4)CC3)cc2)cc1`, the “hERG current change (%, negative = inhibition) at 10uM” value came to -33.6%.
Take `CN1CCN(c2ccc(NC(=O)c3ccc(C#N)cc3F)cc2Cl)CC1`: the “hERG current change (%, negative = inhibition) at 10uM” value is -53.7%.
As for `Br.COc1ccc(-c2nc3n(c2C)CCC3)cc1`, the figure is -6.52%; as for `CCOC(=O)c1sc(NC(=O)CSc2nnnn2-c2ccccc2)c(C(=O)OCC)c1C`, 4.34%.
With `COc1ccc(NC(=O)N2CCN(S(C)(=O)=O)CC2)cc1OC`, the “hERG current change (%, negative = inhibition) at 10uM” value is recorded as -0.713%.
Turning to `CCn1c(NCc2ccco2)nc2c1c(=O)n(C)c(=O)n2C`, the “hERG current change (%, negative = inhibition) at 10uM” value was determined as -10.7%.
The same measure for `Cc1cc(C)c(Cn2c(=O)n(CCCC(=O)NCc3ccco3)c(=O)c3sccc32)c(C)c1`: 6.15%; for `O=C(CCCCCNC(=S)Nc1ccc(Cl)cc1)C[N+](=O)[O-]`: 12.9%.
Regarding `CC#CC(=O)N1CCC(CCc2ccccc2)(C(=O)OCC)CC1`, the “hERG current change (%, negative = inhibition) at 10uM” value is -61.4%.
As for `COc1cc2nc(N(CCCN(C)C)C(=O)c3ccc(S(=O)(=O)N4CCc5ccccc5C4)cc3)sc2cc1OC.Cl`, the figure is -9.41%; as for `O=C(CN1CCC(n2nnc3cc(F)ccc32)CC1)Nc1ccc2c(c1)CCC2`, -21.3%; as for `O=C(Cn1ncc2c3ccccc3n(Cc3ccccc3)c2c1=O)NCCN1CCOCC1`, -57%.
The same measure for `COC(=O)c1ccc(OCC(O)CN2CCOCC2)cc1` (centres unmarked): 15%.
On to `COc1cccc(-c2onc3ccc(C(=O)/C=C/N(C)C)cc23)c1`, for which the “hERG current change (%, negative = inhibition) at 10uM” value is listed as -31.4%.
The same measure for `Cc1cc(C)c(C#N)c(N2CCCC2)n1`: 5.67%; for `Cc1occc1C(=O)N1CCN(c2ccccc2)CC1`: -8.67%; for `Clc1cccc(N2CCN(Cc3nc(-c4ccccc4)no3)CC2)c1`: -12%.
On to `CN(C)CCCNc1nc(-c2ccc(Cl)cc2)nc2ccccc12`, for which the “hERG current change (%, negative = inhibition) at 10uM” value turned out to be -35.5%.
Turning to `OCC1(Cc2cccc(Cl)c2)CCCN(Cc2cnn(-c3ccccc3)c2)C1` (centres unmarked), the “hERG current change (%, negative = inhibition) at 10uM” value is -54.7%.
On to `O=C(CSc1nncn1-c1ccccc1)N1CCCC1`, for which the “hERG current change (%, negative = inhibition) at 10uM” value is given as 2.66%.
The same measure for `COc1ccccc1N1CCN(Cc2cccc(OC)c2O)CC1`: -64.9%; for `CCn1c(CNC(=O)COc2c(C)cccc2C)nnc1SCC(=O)Nc1nccs1`: -51.8%; for `O=C(c1ccc(-c2ccc(Cl)cc2)o1)N1CCN(c2ccc([N+](=O)[O-])cc2Cl)CC1`: 3.9%.
As for `CCn1c2ccccc2c2cc(NC(=O)c3cccc([N+](=O)[O-])c3C)ccc21`, the figure is 7.76%; as for `CN(C)C(CNC(=O)/C=C/c1cccc(Cl)c1)c1ccccc1` (centres unmarked), -19.2%; as for `CC(C)c1cccc(C(C)C)c1NC(=S)Nc1cccc(Cl)c1`, 5.01%.
In the case of `CCCCCCCCCCCCCCCC[N+](C)(C)CCN(Cc1ccc(OC)cc1)c1ncccn1.[Br-]`, the “hERG current change (%, negative = inhibition) at 10uM” value was -75%.
The same measure for `COc1cccc(CN2CCN(C(=O)c3cccs3)CC2)c1OC`: -4.33%; for `COc1ccc(N2CCN(C(=O)C3CCN(C(=O)c4cccc(Cl)c4)CC3)CC2)cc1`: -29.8%.
The same measure for `c1ccc2c(Nc3ccc(N4CCOCC4)cc3)nc(N3CCOCC3)nc2c1`: -48.5%.
On to `CC(=O)c1c(C)[nH]c(C(=O)CSc2nnc(-c3cccs3)n2Cc2ccccc2)c1C`, for which the “hERG current change (%, negative = inhibition) at 10uM” value was -25.6%.
As for `O=C([O-])c1ccc(-[n+]2c(-c3ccccc3)cc(-c3ccccc3)cc2-c2ccccc2)cc1`, the figure is -0.807%; as for `COc1ccc(C)cc1S(=O)(=O)N1CCCC(N2CCOCC2)C1` (centres unmarked), 13.4%.
With `O=C(C1CCN(Cc2cn[nH]c2-c2ccc(F)cc2F)CC1)N1CCOCC1`, the “hERG current change (%, negative = inhibition) at 10uM” value is reported as 8.72%.
